Assay results taken from the supplement of paper PMC10849652.
Targets with a hit are over-represented here; the source holds about 8,800 in all. About 0.5% of all pairs of compound and target were hits. Values without a mark were called inactive.

Experiments:
Assay in all cases: log2 fold change, soluble protein after heating vs DMSO (PISA); higher = thermal stabilisation; K562 lysate, 10 uM; active = over 0.2 and 3.5 SD of the protein, either way, in both replicates (recomputed)
alvocidib = compound: CN1CC[C@H](c2c(O)cc(O)c3c(=O)cc(-c4ccccc4Cl)oc23)[C@H](O)C1 [alvocidib]
How it was run: (§1)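 The values are log-two fold changes in thermal stability compared with solvent controls and come from duplicates. They were obtained by TMTpro 16plex LC-MS/MS, with channel sums equalised, on the supernatant after 21,000xg for 90 min. That supernatant came from crude K562 extract at 1 mg/mL protein treated with 10 μM compound for 30 min, heated for 3 min across 48°C-58°C, pooled and brought to 0.5% NP-40 at 4°C.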

Tubastatin A = compound: CN1CCc2c(c3ccccc3n2Cc2ccc(C(=O)NO)cc2)C1 [Tubastatin A]
How it was run: as §1

[1] = compound: CNC(=O)C1=CC=CC=C1NC2=NC(=NC=C2Cl)NC3=C(C=C(C=C3)N4CCOCC4)OC
How it was run: as §1

defactinib = compound: CNC(=O)c1ccc(Nc2ncc(C(F)(F)F)c(NCc3nccnc3N(C)S(C)(=O)=O)n2)cc1 [defactinib]
How it was run: as §1

encorafenib = compound: COC(=O)N[C@@H](C)CNc1nccc(-c2cn(C(C)C)nc2-c2cc(Cl)cc(NS(C)(=O)=O)c2F)n1 [encorafenib]
How it was run: as §1

[2] = compound: COC(=O)[C@H](CCSC)NC(=O)C1=C(C=C(C=C1)NC[C@H](CS)N)C2=CC=CC=C2
How it was run: as §1

alisertib = compound: COc1cc(Nc2ncc3c(n2)-c2ccc(Cl)cc2C(c2c(F)cccc2OC)=NC3)ccc1C(=O)O [alisertib]
How it was run: as §1

gefitinib = compound: COc1cc2ncnc(Nc3ccc(F)c(Cl)c3)c2cc1OCCCN1CCOCC1 [gefitinib]
How it was run: as §1

[3] = compound: COc1cc2nc(-c3cc(F)ccc3O)nc(N[C@@H]3CNC[C@H]3C(C)(C)O)c2cc1OC
How it was run: as §1

[4] = compound: CNc1nc(-c2ccc3c(N)n[nH]c3c2)cc(N2C[C@@H](C(=O)NC3CCCCC3)CC[C@H]2C)n1
How it was run: as §1

Sequence of UniProt Q92685 (Q92685 whole entry, looked up): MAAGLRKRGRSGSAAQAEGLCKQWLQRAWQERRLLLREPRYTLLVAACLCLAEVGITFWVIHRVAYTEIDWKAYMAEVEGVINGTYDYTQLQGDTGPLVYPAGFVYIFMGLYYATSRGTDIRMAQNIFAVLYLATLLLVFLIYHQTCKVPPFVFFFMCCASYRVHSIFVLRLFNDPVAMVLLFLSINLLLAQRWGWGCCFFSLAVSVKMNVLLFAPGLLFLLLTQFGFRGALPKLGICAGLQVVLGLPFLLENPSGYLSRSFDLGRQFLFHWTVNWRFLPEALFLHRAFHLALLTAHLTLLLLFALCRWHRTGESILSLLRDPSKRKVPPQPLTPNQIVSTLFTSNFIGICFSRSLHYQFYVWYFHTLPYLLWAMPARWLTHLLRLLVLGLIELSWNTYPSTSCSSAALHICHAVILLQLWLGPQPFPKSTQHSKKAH
Sequence of UniProt Q8IZP0 (Q8IZP0 whole entry, looked up): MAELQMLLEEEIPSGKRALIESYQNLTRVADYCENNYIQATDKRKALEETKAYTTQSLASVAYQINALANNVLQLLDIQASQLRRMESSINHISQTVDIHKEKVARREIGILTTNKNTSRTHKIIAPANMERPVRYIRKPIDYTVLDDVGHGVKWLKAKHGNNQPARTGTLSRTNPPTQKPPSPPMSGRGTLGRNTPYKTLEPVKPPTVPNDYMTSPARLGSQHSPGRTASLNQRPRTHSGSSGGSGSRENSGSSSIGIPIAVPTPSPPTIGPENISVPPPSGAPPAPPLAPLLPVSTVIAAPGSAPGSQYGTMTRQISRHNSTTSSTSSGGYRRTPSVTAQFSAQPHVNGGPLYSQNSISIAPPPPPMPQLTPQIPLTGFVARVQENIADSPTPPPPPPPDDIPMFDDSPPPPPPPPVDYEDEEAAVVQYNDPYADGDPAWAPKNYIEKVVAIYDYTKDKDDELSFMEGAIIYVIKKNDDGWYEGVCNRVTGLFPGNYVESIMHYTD
Sequence of UniProt Q9BXX3 (Q9BXX3 whole entry, looked up): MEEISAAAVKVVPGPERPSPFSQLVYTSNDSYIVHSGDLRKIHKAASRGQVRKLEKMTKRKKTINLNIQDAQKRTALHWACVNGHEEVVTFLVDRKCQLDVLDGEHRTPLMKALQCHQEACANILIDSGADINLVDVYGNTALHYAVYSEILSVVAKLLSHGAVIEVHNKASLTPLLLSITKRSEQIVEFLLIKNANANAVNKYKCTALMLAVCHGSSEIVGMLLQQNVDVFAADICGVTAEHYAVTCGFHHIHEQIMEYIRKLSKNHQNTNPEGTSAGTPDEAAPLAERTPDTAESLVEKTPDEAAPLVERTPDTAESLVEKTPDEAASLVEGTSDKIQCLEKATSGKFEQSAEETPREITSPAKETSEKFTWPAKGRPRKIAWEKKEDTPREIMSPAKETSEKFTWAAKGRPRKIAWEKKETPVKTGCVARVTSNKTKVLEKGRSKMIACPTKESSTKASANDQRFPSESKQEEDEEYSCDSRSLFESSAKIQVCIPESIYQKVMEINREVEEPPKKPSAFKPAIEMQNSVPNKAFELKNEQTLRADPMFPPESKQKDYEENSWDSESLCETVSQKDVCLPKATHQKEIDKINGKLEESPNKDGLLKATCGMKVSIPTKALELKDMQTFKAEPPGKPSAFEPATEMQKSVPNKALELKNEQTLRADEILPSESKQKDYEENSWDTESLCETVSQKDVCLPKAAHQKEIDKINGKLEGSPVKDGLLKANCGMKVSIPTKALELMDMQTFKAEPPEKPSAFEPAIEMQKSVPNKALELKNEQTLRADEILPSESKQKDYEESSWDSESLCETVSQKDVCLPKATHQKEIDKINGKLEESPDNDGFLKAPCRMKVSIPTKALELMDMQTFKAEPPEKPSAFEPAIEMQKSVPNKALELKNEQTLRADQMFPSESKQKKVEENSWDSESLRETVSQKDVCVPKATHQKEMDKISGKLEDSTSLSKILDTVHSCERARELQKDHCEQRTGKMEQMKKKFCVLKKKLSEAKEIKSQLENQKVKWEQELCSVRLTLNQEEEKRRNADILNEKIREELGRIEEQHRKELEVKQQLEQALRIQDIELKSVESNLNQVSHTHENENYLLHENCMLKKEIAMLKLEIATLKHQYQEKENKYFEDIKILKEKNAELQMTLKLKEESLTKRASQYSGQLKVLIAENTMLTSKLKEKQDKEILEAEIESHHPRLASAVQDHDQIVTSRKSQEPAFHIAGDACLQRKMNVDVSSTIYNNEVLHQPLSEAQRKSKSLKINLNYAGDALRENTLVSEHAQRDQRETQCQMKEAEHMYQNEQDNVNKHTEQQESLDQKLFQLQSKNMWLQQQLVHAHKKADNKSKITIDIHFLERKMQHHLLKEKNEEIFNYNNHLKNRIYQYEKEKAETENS
Sequence of UniProt P30838 (P30838 whole entry, looked up): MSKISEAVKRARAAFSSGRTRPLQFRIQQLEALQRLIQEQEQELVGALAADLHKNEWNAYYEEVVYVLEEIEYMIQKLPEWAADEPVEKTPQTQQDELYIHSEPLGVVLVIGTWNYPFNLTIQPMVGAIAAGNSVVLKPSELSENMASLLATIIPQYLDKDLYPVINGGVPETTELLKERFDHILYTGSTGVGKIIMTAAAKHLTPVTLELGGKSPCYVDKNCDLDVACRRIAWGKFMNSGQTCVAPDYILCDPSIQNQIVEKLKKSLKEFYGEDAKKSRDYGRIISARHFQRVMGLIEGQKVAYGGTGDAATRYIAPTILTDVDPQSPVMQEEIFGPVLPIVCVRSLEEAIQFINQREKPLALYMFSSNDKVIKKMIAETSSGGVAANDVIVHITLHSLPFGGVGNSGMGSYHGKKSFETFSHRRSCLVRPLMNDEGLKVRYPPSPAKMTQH
Sequence of UniProt P35611 (P35611 whole entry, looked up): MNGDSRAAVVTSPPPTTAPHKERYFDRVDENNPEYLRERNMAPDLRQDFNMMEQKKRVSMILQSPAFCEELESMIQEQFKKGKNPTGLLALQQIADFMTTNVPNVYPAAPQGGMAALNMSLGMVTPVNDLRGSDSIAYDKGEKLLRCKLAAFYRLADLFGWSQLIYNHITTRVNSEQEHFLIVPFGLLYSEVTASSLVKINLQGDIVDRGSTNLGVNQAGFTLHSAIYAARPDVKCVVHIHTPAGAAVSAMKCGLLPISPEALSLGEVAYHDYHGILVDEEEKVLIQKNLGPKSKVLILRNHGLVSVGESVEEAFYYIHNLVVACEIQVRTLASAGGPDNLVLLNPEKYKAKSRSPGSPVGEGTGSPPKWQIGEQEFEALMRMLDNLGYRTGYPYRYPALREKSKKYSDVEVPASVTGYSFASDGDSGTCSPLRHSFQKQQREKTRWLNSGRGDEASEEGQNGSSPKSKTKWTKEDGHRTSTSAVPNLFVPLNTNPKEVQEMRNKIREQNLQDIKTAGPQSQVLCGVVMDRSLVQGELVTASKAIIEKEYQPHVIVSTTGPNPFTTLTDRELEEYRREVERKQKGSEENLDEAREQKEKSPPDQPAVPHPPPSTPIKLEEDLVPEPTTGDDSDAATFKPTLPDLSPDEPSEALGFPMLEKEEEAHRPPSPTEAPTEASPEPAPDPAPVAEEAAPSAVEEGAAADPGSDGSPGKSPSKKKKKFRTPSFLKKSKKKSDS
Sequence of UniProt Q2VPB7 (Q2VPB7 whole entry, looked up): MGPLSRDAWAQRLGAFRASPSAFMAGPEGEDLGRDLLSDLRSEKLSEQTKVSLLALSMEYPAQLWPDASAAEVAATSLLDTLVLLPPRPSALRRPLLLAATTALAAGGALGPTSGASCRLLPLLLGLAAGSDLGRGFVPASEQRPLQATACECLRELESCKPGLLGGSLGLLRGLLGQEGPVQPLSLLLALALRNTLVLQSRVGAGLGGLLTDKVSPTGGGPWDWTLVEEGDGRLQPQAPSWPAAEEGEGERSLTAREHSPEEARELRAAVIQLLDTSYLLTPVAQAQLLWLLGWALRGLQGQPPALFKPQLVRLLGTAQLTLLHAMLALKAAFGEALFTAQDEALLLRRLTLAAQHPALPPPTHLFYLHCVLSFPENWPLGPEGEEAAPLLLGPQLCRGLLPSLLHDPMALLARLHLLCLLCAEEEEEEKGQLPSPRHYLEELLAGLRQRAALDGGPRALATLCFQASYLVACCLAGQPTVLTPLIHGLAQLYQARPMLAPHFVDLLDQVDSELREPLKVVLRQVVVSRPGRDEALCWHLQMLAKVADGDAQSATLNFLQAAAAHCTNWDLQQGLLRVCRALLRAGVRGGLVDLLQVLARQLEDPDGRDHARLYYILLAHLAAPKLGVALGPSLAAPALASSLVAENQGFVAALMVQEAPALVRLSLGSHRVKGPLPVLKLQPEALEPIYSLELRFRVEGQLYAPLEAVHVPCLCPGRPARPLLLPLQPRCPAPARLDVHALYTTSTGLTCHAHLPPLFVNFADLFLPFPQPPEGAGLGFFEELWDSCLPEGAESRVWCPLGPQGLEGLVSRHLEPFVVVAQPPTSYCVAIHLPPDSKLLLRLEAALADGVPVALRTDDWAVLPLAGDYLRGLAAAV
Sequence of UniProt O15120 (O15120 whole entry, looked up): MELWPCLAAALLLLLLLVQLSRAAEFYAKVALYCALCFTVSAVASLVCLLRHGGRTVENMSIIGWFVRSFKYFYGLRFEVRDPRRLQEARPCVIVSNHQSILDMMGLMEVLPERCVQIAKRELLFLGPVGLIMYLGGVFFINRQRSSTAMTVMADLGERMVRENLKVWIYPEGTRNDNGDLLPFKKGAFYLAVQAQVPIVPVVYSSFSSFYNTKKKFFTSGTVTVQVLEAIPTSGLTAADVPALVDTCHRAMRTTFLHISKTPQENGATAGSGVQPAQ
Sequence of UniProt Q9BT30 (Q9BT30 whole entry, looked up): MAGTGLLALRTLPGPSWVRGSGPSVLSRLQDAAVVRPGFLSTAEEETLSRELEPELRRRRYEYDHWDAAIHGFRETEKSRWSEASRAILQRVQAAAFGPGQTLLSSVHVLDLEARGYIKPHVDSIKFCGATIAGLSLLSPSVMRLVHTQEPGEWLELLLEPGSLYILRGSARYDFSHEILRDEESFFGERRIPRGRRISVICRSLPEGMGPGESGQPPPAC
Sequence of UniProt Q9P1F3 (Q9P1F3 whole entry, looked up): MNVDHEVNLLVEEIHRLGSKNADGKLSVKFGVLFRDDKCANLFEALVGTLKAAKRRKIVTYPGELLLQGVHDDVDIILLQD

Row | Target | log2 fold change (alvocidib) | log2 fold change (Tubastatin A) | log2 fold change [1] | log2 fold change (defactinib) | log2 fold change (encorafenib) | log2 fold change [2] | log2 fold change (alisertib) | log2 fold change (gefitinib) | log2 fold change [3] | log2 fold change [4]
1 | AGPAT2 (UniProt O15120) | -0.008 | 0.01 | 0.091 | -0.104 | 0.054 | -0.043 | 0.009 | 0.052 | – | –
2 | AP3D1 isoform 2 (UniProt O14617) | 0.25 | – | -0.06 | 0.078 | – | – | 0.093 | 0.111 | 0.087 | –
3 | ADAM17 (UniProt P78536) | -0.066 | 0.063 | 0.011 | 0.005 | 0.09 | 0.109 | -0.048 | 0.031 | – | 0.04
4 | ALKBH7 (UniProt Q9BT30) | -0.016 | -0.045 | 0.35 | – | -0.115 | 0.201 | 0.333 | -0.108 | – | -0.029
5 | ABCC5 (UniProt O15440) | -0.12 | 0.121 | -0.002 | 0.125 | 0.165 | -0.032 | – | – | -0.012 | 0.008
6 | ARL13B (UniProt Q3SXY8) | 0.182 | 0.018 | 0.165 | -0.025 | – | – | – | – | 0 | -0.102
7 | ANKRD30A (UniProt Q9BXX3) | -0.148 | -0.294 | – | – | 0.053 | 0 | -0.009 | -0.03 | 1.45 (active) | 0.017
8 | AIF1L (UniProt Q9BQI0) | 0.083 | -0.009 | 0.073 | – | 0.06 | -0.401 (active) | 0.095 | 0.035 | 0.001 | 0.164
9 | AMDHD2 (UniProt Q9Y303) | 0.012 | – | – | -0.059 | – | – | – | – | – | –
10 | ANKRD10 (UniProt Q9NXR5) | 0.003 | -0.037 | 0.018 | 0.012 | – | – | -0.018 | -0.047 | 0.035 | -0.016
11 | ACYP2 (UniProt P14621) | 0.084 | -0.021 | 0.007 | 0.329 (active) | – | – | -0.096 | -0.02 | -0.009 | –
12 | ANXA13 isoform 2 (UniProt P27216) | -0.121 | -0.072 | -0.059 | -0.036 | – | – | 0.047 | 0.085 | 0.034 | -0.369
13 | AP5B1 (UniProt Q2VPB7) | -0.091 | -0.149 | 0.099 | – | -0.017 | -0.011 | -0.008 | 0.05 | -0.059 | -0.092
14 | ALG3 (UniProt Q92685) | -0.04 | -0.009 | -0.436 | 0.165 | -0.061 | 0.171 | – | – | -0.033 | -0.043
15 | ACTG1 (UniProt K7EM38) | – | – | – | – | -0.286 | 0.142 | – | – | 0.099 | –
16 | ADD1 isoform 4 (UniProt P35611) | -0.397 | 0.303 | -0.081 | 0.071 | -0.034 | 0 | – | – | 0.094 | 0.051
17 | ALDH3A1 (UniProt P30838) | -0.218 | 0.366 | -0.065 | – | – | – | – | – | 0.165 | -0.138
18 | ABRACL (UniProt Q9P1F3) | -0.016 | – | 0.121 | – | – | – | 0.091 | -0.207 | -0.081 | 0.166
19 | ACAT1, A0A5F9ZHJ0 | -0.023 | 0.081 | – | – | – | – | -0.035 | -0.056 | – | –
20 | ANKRD40 (UniProt Q6AI12) | 0.084 | -0.164 | 0.08 | 0.095 | 0.04 | -0.109 | -0.188 | -0.089 | – | 0.101
21 | ABI1 isoform 6 (UniProt Q8IZP0) | – | – | – | – | -0.212 | 0.114 | – | – | 0.023 | –
22 | ABHD13 (UniProt Q7L211) | -0.225 | – | – | 0.022 | 0 | 0.006 | 0.023 | 0.06 | -0.019 | -0.051
23 | ANP32E isoform 3 (UniProt Q9BTT0) | -0.27 | – | – | -0.141 | 0.036 | -0.015 | – | – | – | –
